Molecules are shown by their SMILES. Records with an inconclusive call do not appear. The source made the active and inactive calls. Calls come from the whole dose curve; as a rule, active = well fitted curve in the direction sought with a large enough effect; inconclusive = small, poorly fitted or top-dose-only effect, or another doubt; inactive = no such curve, though single readings can be large; an effect the other way counts as inactive or inconclusive.

A short description of assay [1]: qHTS of pediatric cancer cell lines to identify multiple opportunities for drug repurposing: Primary screen for NB1643 cells (AID 1347099). Note: nearly all actives have a fitted effect of over 50% in size. Note: potency is the fitted concentration of half-maximal effect. Put shortly: (§1)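 Viability was measured as metabolically active cells after 48 hours of treatment, read by CellTiter-Glo luminescence. Compounds were tested at multiple final concentrations, giving concentration-response curves.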
A general note: In qHTS, concentration-response curves come from the screen itself.

Assay [2] in a line: qHTS of pediatric cancer cell lines to identify multiple opportunities for drug repurposing: Primary screen for LAN-5 cells (AID 1347100). Note: potency is the fitted concentration of half-maximal effect. Put shortly:
(§2)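 Cells (500-1,000/well) in growth media were settled 5 h at 37 degrees C, then given compounds for 48 h. Viability was read as CellTiter-Glo luminescence. Primary runs used MIPE at 11 points (0.78 nM-46 µM) and NPC at 8 points (0.59 nM-46 µM); follow-ups used 11 points.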

Assay [3] can be described thus: qHTS of pediatric cancer cell lines to identify multiple opportunities for drug repurposing: Primary screen for OHS-50 cells (AID 1347103). Note: nearly all actives have a fitted effect of over 40% in size. Note: potency is the fitted concentration of half-maximal effect. Put shortly: (§3)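 Cells (500-1,000/well) rested 5 h, then received compounds for 48 h; metabolically active cells were measured by CellTiter-Glo luminescence. Final concentrations spanned up to 46 µM (MIPE, 11-point) or 0.59 nM-46 µM (NPC, 8-point) in primary screens, 11-point in follow-ups.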

The nature of assay [4]: qHTS of pediatric cancer cell lines to identify multiple opportunities for drug repurposing: Primary screen for MG 63 (6-TG R) cells (AID 1347105). Note: nearly all actives have a fitted effect of over 50% in size. Note: potency is the fitted concentration of half-maximal effect. Put shortly: as §1
The nature of assay [5]: qHTS of pediatric cancer cell lines to identify multiple opportunities for drug repurposing: Primary screen for control Hh wild type fibroblast cells (AID 1347106).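 Note: series mostly up to about 46 µM; a drop in luminescence marks cytotoxicity and a rise apparent proliferation; nearly all actives have a fitted effect of over 55% in size.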 In a few lines: as §2
Assay [6] is described as follows: qHTS of pediatric cancer cell lines to identify multiple opportunities for drug repurposing: Primary screen for Rh30 cells (AID 1347107). Note: series mostly up to about 46 µM; nearly all actives have a fitted effect of over 75% in size. Put shortly: as §2
Assay [7] in a line: qHTS of pediatric cancer cell lines to identify multiple opportunities for drug repurposing: Primary screen for Rh41 cells (AID 1347108). Note: nearly all actives have a fitted effect of over 70% in size. Note: potency is the fitted concentration of half-maximal effect. Put shortly:
as §1

Assay [8] is described as follows: qHTS of pediatric cancer cell lines to identify multiple opportunities for drug repurposing: Primary screen for Rh18 cells (AID 1347102). Note: nearly all actives have a fitted effect of over 65% in size. Note: potency is the fitted concentration of half-maximal effect. In a few lines: as §2
Assay [9] in a line: qHTS of pediatric cancer cell lines to identify multiple opportunities for drug repurposing: Primary screen for RD cells (AID 1347104). Note: nearly all actives have a fitted effect of over 55% in size. Note: potency is the fitted concentration of half-maximal effect. Put shortly: as §1
Assay [10] can be described thus: qHTS of pediatric cancer cell lines to identify multiple opportunities for drug repurposing: Primary screen for BT-12 cells (AID 1347101). Note: nearly all actives have a fitted effect of over 25% in size. Note: potency is the fitted concentration of half-maximal effect. In a few lines: as §3

For the molecule `C[C@H]1[C@H](O)O[C@@H]2O[C@@]3(C)CC[C@@H]4[C@H](C)CC[C@@H]1[C@@]24OO3`, the Potency was 5.9 µM (active) in assay [1], 6.62 µM (active) in [2], 1.37 µM (active) in assay [3] and 23.5 µM (active) in assay [4]. Further, the Potency entry in [5], in [6] and in assay [7] was “inactive” in each case.

For the molecule `CN1N=C(N)c2cn([C@@H]3O[C@H](COP(=O)(O)O)[C@@H](O)[C@@H]3O)c3ncnc1c23`, the Potency in assay [1] was 16.6 µM (active); in assay [2], 0.166 µM (active); in assay [8] it was 9.35 µM (active); in assay [7], 2.35 µM (active).

In the case of `Cc1cc2c(cc1C1(c3ccc(C(=O)O)cn3)CC1)C(C)(C)CCC2(C)C`, the Potency result in assay [1], in assay [2], in assay [8], in assay [4], in assay [5] and in assay [7] was “inactive” throughout.

Consider `CCNC(=O)c1noc(-c2cc(C(C)C)c(O)cc2O)c1-c1ccc(CN2CCOCC2)cc1`, for which the Potency was 0.105 µM (active) in assay [1], 0.105 µM (active) in assay [2], 0.153 µM (active) in [3] and 0.148 µM (active) in [7].

On to `COc1cc2ncnc(Nc3cc(Br)c(O)c(Br)c3)c2cc1OC`, for which the Potency in assay [1] is 1.32 µM (active); in assay [2], 16.6 µM (active); in assay [3] it was 27.3 µM (active); in [9], 0.935 µM (active). Moreover, the Potency result in [5] and in assay [6] was “inactive” throughout.

As to `CC(=O)N1CCN(c2ccc(OCc3nn(C)c(C)c3-c3cccc4c(CCCOc5cc(C)c(Cl)c(C)c5)c(C(=O)O)n(Cc5cccnc5)c34)cc2)CC1`, the Potency in assay [1] is 18.7 µM (active); in [2], 20.9 µM (active); in assay [9], 18.7 µM (active); in assay [4], 29.6 µM (active); in [7], 18.7 µM (active). Besides, in assay [5], the Potency result is “inactive”.

For `Nc1nc(Cl)nc2c1ncn2[C@@H]1O[C@H](CO)[C@@H](O)[C@H]1F`, the Potency in [1] was 3.72 µM (active); in [2], 0.0372 µM (active); in [4] it was 1.18 µM (active). In addition, the Potency entry in assay [8], in assay [5] and in [6] was “inactive” each time.

For `NC1(C(=O)N[C@@H](CCO)c2ccc(Cl)cc2)CCN(c2ncnc3[nH]ccc23)CC1`, the Potency in [1] was 1.87 µM (active); in assay [2], 18.7 µM (active); in assay [8] it was 2.35 µM (active); in assay [4], 7.43 µM (active); in assay [7], 0.743 µM (active).

As to `CC(=O)OCC(=O)[C@@]12OC(C)(C)O[C@H]1C[C@H]1[C@@H]3C[C@H](F)C4=CC(=O)C=C[C@]4(C)[C@@]3(F)[C@@H](O)C[C@@]12C`, the Potency result in assay [1], in assay [2], in assay [8], in assay [9], in assay [4] and in assay [5] was “inactive” in each case. Also, the Potency result in [6] is “inactive”.

With `COc1ccc(C=CC(=O)Nc2ccccc2C(=O)O)cc1OC`, the Potency in [1] is 5.9 µM (active). Further, the Potency entry in assay [2], in assay [8], in [4], in assay [5] and in [7] was “inactive” each time.

Regarding `C[C@]12CCC3=C4CCC(=O)C=C4CC[C@@H]3[C@H]1CC[C@@]2(O)CC#N`, the Potency result in [1], in [10], in assay [3], in assay [9], in assay [4] and in assay [5] was “inactive” throughout. Besides, the Potency entry in assay [6] and in assay [7] was “inactive” throughout.

As for `NC(=O)c1ccc(N(C(N)=O)c2c(F)cccc2F)nc1-c1ccc(F)cc1F`, the Potency entry in [1], in assay [10], in [8], in [4], in assay [5] and in assay [6] was “inactive” each time.

As for `CCOc1ccccc1N=Nc1c(C)[nH]n(-c2nc(-c3ccccc3)cs2)c1=O`, the Potency in [1] was 1.18 µM (active). Further, the Potency entry in assay [10], in assay [8] and in [5] was “inactive” in each case.

In the case of `CC(C)(F)C[C@H](N[C@@H](c1ccc(-c2ccc(S(C)(=O)=O)cc2)cc1)C(F)(F)F)C(=O)NC1(C#N)CC1`, the Potency result in assay [1], in assay [10], in assay [4] and in assay [5] was “inactive” throughout.

`C=C1[C@H](n2cnc3c(=O)[nH]c(N)nc32)C[C@H](O)[C@H]1CO`: the Potency entry in assay [1], in [8], in [5] and in assay [7] was “inactive” in each case. Also, the Potency in [3] is 8.63 µM (active).

Consider `Cn1cc(-c2ccc3nnc(Sc4ccc5ncccc5c4)n3n2)cn1`, for which the Potency entry in [1], in [10], in assay [8], in assay [3] and in assay [5] was “inactive” each time.

On to `Nc1ncnc2c1ncn2[C@@H]1O[C@H](CO)[C@@H](O)[C@@H]1O`, for which the Potency is 0.833 µM (active) in assay [1]; 6.11 µM (active) in assay [10]; 1.87 µM (active) in [8]; 3.85 µM (active) in assay [3]; 1.66 µM (active) in assay [9]; 3.72 µM (active) in assay [4]. Moreover, in [7], the Potency is 2.35 µM (active). The Potency entry in assay [5] was “inactive”.

In the case of `COc1ccc(-c2oc3c(CC=C(C)C)c(O)cc(O)c3c(=O)c2O)cc1`, the Potency was 14.8 µM (active) in assay [1], 37.2 µM (active) in assay [9] and 18.7 µM (active) in assay [7]. Also, the Potency result in assay [10] was “inactive”.

As for `CNC(=O)[C@H](CC1=CN=C2C=CCC=C12)NC(=O)[C@@H](CC(=O)NO)CC(C)C`, the Potency in assay [1] was 0.0662 µM (active); in assay [10], 0.344 µM (active); in assay [3] it was 1.37 µM (active); in [9], 1.18 µM (active); in assay [4], 9.35 µM (active). The Potency result in assay [8] and in [6] was “inactive” in each case.

In the case of `CON(C)C(=O)N1N=C(c2cc(F)ccc2F)S[C@]1(CCCN)c1ccccc1`, the Potency entry in [1], in [5] and in assay [6] was “inactive” throughout. For the same molecule, the Potency in assay [10] was 15.3 µM (active); in assay [3], 0.001 µM (active).

Values taken from PubChem BioAssay (NCATS).
